These results are taken from PubChem BioAssay (EPA / NIEHS).

Assay [1] addresses Cellular tumor antigen p53 (Homo sapiens) (UniProt P04637). Briefly: TOX21_p53_BLA_p5_ratio: Tox21 HCT-116 p53 Agonism Beta-lactamase Assay, Ratio, Phase 5 (AID 2283599). In short, it runs like this:
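HCT-116 cells carrying a p53-inducible beta-lactamase reporter were seeded at 4000 cells/well and dosed after 5 h with compound in DMSO (217-fold dilution). After 16 h at 37C, CCF4-AM substrate was added for 2 h, and the 460/530 nm emission ratio was scored as gain-of-signal versus DMSO.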

Assay [2] can be described thus: TOX21_p53_BLA_p5_viability: Viability Assessment in the Tox21 HCT-116 p53 Agonism Beta-lactamase Assay, Phase 5 (AID 2283600). A digest of the protocol:
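Seeded cells (4000/well) settle 5 h before compound addition. Plates then incubate 16 h at 37C, receive FRET substrate for 2 h, and finally CellTiter-Glo, with luminescence measured after a 30 min room-temperature incubation.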

The target of assay [3] is Cellular tumor antigen p53 (Homo sapiens) (UniProt P04637). Briefly: TOX21_p53_BLA_p4_ratio: Tox21 HCT-116 p53 Agonism Beta-lactamase Assay, Ratio, Phase 4 (AID 2283601). A digest of the protocol:
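HCT116 cells carrying an inducible beta-lactamase reporter were plated at 4000 cells/well, rested 5 h, then exposed to compounds in DMSO (217-fold dilution) for 16 h at 37C. CCF4-AM substrate was loaded 2 h at room temperature; 460/530 nm emission ratio scored gain-of-signal versus DMSO.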

Assay [4] in a line: TOX21_p53_BLA_p4_viability: Viability Assessment in the Tox21 HCT-116 p53 Agonism Beta-lactamase Assay, Phase 4 (AID 2283597).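 Also: hits lower the luminescence signal meaning cytotoxicity.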 In short, it runs like this: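 Luminescent ATP readout (CellTiter-Glo, 30 min, room temperature) in the same wells as the p53 bla ratio. HCT116 cells were treated for 16 h at 37C with DMSO-dissolved compounds.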

Records with an inconclusive call do not appear. Activity calls are given as the source filed them. The calls were made as follows: active = hit-call score of the fitted dose curve at least 0.9, where 1 is the maximum; inconclusive = response in the unintended direction; inactive = score below 0.9.

Cellular tumor antigen p53 (Homo sapiens), sequence (P04637 whole entry, looked up): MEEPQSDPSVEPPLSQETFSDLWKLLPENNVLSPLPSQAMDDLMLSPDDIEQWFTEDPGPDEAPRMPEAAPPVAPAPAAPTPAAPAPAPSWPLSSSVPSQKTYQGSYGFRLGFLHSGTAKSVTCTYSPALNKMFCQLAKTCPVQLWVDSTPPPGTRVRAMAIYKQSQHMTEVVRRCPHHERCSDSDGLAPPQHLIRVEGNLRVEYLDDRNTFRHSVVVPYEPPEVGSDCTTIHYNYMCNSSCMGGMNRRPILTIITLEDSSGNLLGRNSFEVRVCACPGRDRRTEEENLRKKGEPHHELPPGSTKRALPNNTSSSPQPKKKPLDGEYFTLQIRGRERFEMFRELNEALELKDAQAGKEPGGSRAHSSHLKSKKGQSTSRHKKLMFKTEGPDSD

For `CC1=C(O)C(=O)C(C)O1` (configuration not stated), the result in assay [1], in assay [2] and in assay [3] was inactive.

Consider `CCN1CCCC1=O`, for which the outcome in assay [1], in assay [2] and in assay [3] was inactive.

As to `C=Cc1ccc(OC(C)=O)cc1`, the result in assay [1] and in assay [2] was inactive.

Turning to `CCCC(C)C(=O)OCC` (configuration not stated), the result in assay [4] and in assay [3] was inactive.

For `CC(=O)c1ccccc1O`, the result in assay [1] was inactive.

Regarding `CCCCCC(=O)OCC`, the result in assay [1] was inactive.
